Experimental data: PubChem BioAssay (Tox21)
Inconclusive results are not listed. Where a call stands in place of a potency, no number is given. The source holds several records for some structures; these can differ, active in one and inactive in another. Active and inactive are the calls of the source. Unless noted, the call rests on the fitted dose curve; in most records, active means well fitted curve in the direction sought with a large enough effect in the repeat runs; inconclusive means weak or mixed curves; inactive means no such curve, though single readings can be large; an effect the other way counts as inactive or inconclusive.

Tests used:
[1] = molecular target: Estrogen receptor beta (Homo sapiens) (UniProt Q92731); experiment: qHTS assay to identify small molecule antagonists of the estrogen receptor beta (ER-beta) signaling pathway (AID 1259378; active means well fitted inhibition curve with a large enough effect in the signal ratio in the repeat runs, not every such curve was filed as active; the % refers to the signal ratio; further: potency means the concentration at half of the fitted maximal effect)
Sequence of Estrogen receptor beta (Homo sapiens) (Q92731 whole entry, looked up): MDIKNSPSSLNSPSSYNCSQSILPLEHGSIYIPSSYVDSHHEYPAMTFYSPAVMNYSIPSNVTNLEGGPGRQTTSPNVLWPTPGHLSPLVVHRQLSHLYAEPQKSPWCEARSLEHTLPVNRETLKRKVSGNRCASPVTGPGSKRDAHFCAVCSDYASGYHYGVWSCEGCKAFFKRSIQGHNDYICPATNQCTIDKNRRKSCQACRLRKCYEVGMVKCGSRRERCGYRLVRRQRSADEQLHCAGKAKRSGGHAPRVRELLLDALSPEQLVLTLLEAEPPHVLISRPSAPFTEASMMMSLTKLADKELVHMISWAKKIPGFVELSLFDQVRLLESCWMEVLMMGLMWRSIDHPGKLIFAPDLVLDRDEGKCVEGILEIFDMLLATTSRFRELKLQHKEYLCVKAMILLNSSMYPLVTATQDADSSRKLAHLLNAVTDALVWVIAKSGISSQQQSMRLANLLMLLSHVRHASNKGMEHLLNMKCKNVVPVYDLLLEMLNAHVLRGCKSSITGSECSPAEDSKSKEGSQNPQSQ
How it was run: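 ER-beta-UAS-bla HEK293T cells in 2% charcoal-stripped FBS medium treated with compound plus 1nM final 17-beta-estradiol for 16 hr at 37C. Beta-lactamase reporter read by FRET substrate fluorescence after 2 hours at room temperature.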

[2] = qHTS assay to identify small molecule agonists of the androgen receptor (AR) signaling pathway in the presence of an antagonist - cell viability counter screen (AID 1259379); further: nearly all actives have a fitted effect of over 25% in size; further: potency means the concentration at half of the fitted maximal effect
How it was run: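 Nilutamide-containing (3.0uM final) MDA-kb2 cultures, 3,000 cells/well, were treated with compounds across 15 concentrations. After 16 hr at 37C with no CO2, cell viability was determined by CellTiter-Fluor fluorescence in the luciferase assay wells.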

[3] = qHTS assay to identify small molecule antagonists of the estrogen receptor beta (ER-beta) signaling pathway - cell viability counter screen (AID 1259382); further: nearly all actives have a fitted effect of over 55% in size; further: potency means the concentration at half of the fitted maximal effect
How it was run: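 Viability is scored by CellTiter-Glo luminescence (30 min, room temperature) in ER-beta-UAS-bla HEK293T wells already read for reporter fluorescence. Compound exposure lasts 16 hr at 37C alongside 1nM 17-beta-estradiol in charcoal-stripped serum medium.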

[4] = qHTS assay to identify small molecule agonists or antagonists of the thyroid stimulating hormone receptor (TSHR) signaling pathway - wild type cell line counter screen (AID 1259384; calls by dose curve)
How it was run: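 Wild-type Hek293 cells, 800/well, 18 h at 37C, then compound with Ro20-1724 for 30 min RT. cAMP by HTRF (cAMP-d2/anti-cAMP cryptate), 1 h RT, fluorescence read. 15 concentrations, triplicates.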

[5] = molecular target: Thyrotropin receptor (Homo sapiens) (UniProt P16473); experiment: qHTS assay to identify small molecule antagonists of the thyroid stimulating hormone receptor (TSHR) signaling pathway (AID 1259385; calls by dose curve; further: nearly all actives have a fitted effect of over 20% in size)
Sequence of Thyrotropin receptor (Homo sapiens) (P16473 whole entry, looked up): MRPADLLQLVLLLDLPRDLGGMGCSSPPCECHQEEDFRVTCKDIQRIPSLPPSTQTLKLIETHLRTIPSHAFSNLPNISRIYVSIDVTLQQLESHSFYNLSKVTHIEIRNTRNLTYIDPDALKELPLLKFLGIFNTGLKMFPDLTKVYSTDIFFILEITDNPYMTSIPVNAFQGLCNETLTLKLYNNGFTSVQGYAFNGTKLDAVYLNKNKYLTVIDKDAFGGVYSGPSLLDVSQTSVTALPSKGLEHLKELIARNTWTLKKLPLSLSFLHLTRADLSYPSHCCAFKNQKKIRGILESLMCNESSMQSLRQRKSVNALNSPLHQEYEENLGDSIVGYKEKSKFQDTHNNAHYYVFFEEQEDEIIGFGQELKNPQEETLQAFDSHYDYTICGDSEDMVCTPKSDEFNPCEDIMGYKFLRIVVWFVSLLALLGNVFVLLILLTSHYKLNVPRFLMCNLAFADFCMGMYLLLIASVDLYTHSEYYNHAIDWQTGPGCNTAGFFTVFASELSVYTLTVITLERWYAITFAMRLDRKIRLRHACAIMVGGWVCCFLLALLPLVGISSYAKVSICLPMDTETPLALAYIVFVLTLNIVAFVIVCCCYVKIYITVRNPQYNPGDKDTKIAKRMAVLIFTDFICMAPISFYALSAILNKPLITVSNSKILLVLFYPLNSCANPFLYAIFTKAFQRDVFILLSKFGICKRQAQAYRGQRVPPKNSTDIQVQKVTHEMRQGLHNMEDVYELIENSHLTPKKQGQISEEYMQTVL
How it was run: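 TSHR-HEK293 cells (800/well) plated 18 h, then compounds with Ro20-1724 and TSH at 1.5 ng/mL final, 30 min at room temperature. cAMP quantified by HTRF (cAMP-d2/anti-cAMP-cryptate, 1 h); 15 concentrations in triplicate.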

[6] = molecular target: Progesterone receptor (Homo sapiens) (UniProt P06401); experiment: qHTS assay to identify small molecule agonists of the progesterone receptor (PR) signaling pathway (AID 1346784; calls by dose curve; further: nearly all actives have a fitted effect of over 30% in size; further: potency means the concentration at half of the fitted maximal effect)
Sequence of Progesterone receptor (Homo sapiens) (P06401 whole entry, looked up): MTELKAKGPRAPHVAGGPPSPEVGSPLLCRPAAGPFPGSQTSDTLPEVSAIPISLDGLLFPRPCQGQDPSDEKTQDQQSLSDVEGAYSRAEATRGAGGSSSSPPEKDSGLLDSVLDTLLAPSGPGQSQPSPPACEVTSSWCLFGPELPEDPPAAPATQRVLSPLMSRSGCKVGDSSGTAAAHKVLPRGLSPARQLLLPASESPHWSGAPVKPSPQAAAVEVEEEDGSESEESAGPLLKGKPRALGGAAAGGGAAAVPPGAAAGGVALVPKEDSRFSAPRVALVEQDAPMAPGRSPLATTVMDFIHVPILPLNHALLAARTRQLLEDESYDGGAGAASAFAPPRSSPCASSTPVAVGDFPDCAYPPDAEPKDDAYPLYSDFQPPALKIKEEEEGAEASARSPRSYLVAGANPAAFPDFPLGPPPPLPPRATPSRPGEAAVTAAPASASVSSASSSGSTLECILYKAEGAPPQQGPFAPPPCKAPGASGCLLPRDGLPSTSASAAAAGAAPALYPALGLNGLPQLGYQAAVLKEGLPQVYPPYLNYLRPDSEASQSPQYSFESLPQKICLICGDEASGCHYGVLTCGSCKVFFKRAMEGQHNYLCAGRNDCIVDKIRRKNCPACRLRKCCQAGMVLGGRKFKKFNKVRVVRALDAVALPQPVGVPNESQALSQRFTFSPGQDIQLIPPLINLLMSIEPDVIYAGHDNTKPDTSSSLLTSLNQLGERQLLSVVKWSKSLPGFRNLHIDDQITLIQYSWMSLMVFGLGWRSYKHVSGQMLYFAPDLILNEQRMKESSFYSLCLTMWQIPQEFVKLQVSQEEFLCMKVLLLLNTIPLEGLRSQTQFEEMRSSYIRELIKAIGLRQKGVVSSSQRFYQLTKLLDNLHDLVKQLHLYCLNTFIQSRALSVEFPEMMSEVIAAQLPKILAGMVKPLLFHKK
How it was run: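 PR-UAS-bla HEK 293T cells carrying a UAS-driven beta-lactamase reporter were seeded in medium with 2% charcoal-stripped FBS, preincubated 6 hr at 37C, then exposed to compounds in DMSO for 16 hr; agonism was read by LiveBLAzer B/G FRET fluorescence.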

[7] = qHTS assay to identify small molecule antagonists of the progesterone receptor (PR) signaling pathway - cell viability counter screen (AID 1346798); further: series mostly up to about 92 µM; nearly all actives have a fitted effect of over 50% in size
How it was run: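 PR-UAS-bla HEK293T cells in medium with 2% charcoal-stripped FBS were treated with compounds plus R5020 for 16 hr at 37C. Cell viability was then read by CellTiter-Glo luminescence after 30 min at room temperature in the same wells.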

[8] = qHTS assay to identify small molecule agonists of the progesterone receptor (PR) signaling pathway - cell viability counter screen (AID 1346799; calls by dose curve; further: nearly all actives have a fitted effect of over 45% in size; further: potency means the concentration at half of the fitted maximal effect)
How it was run: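 PR-UAS-bla HEK293T cells, 3,000 per well in medium with 2% charcoal-stripped FBS, were preincubated 6 hr at 37C, then exposed to compounds for 16 hr; viability was read as CellTiter-Glo luminescence after 30 min at room temperature.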

[9] = qHTS assay to identify small molecule antagonists of the TGF-beta/Smad signaling pathway - cell viability counter screen (AID 1346824); further: nearly all actives have a fitted effect of over 50% in size
How it was run: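 SBE-bla HEK 293T cells, incubated overnight, then compound plus 0.25 ng/mL TGF-beta1 (stock added) for 5 hr at 37 C. Viability was read in the same wells by CellTiter-Glo luminescence after 30 min at room temperature.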

[10] = qHTS assay to identify small molecule agonists of the TGF-beta/Smad signaling pathway - cell viability counter screen (AID 1346829); further: top concentration of the series differs between compounds; nearly all actives have a fitted effect of over 45% in size
How it was run: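 Compound-treated SBE-bla HEK 293T cells (5 hr, 37 C) were assessed for viability with CellTiter-Glo in parallel with the reporter read.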

[11] = qHTS assay to identify small molecule agonists of the TGF-beta/Smad signaling pathway (AID 1346859; active means well fitted activation curve with a large enough effect in the signal ratio in the repeat runs, not every such curve was filed as active; the % refers to the signal ratio; further: series mostly up to about 77 µM)
How it was run: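 HEK 293T cells stably carrying a beta-lactamase reporter driven by the Smad binding element were seeded overnight, exposed to DMSO-dissolved compounds for 5 hr at 37 C, 5% CO2, then loaded with FRET substrate for 2 hr at room temperature.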

[12] = Human pregnane X receptor (PXR) small molecule agonists, qHTS cell viability counter screen (AID 1346977); further: nearly all actives have a fitted effect of over 50% in size
How it was run: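 PXR-Luc HepG2 cells in medium with 5% charcoal-stripped FBS were pre-incubated 5hr, then exposed to compounds for 24hr at 37C. Viability was read in the same wells by CellTiter-Fluor fluorescence, reagent added after 23hr with a 1hr incubation.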

[13] = Caspase-3/7 induction in HepG2 cells by small molecules, qHTS assay (AID 1346978); further: nearly all actives have a fitted effect of over 15% in size
How it was run: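 Wild-type HepG2 cells, 2,000/well, settled 5 hr at 37 C and 5% CO2, then compound-treated for 17 hr; caspase-3/7 activity read by luminescent Caspase-Glo 3/7 after 30 min at room temperature.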

[14] = qHTS assay to identify small molecule agonists of the estrogen receptor beta (ER-beta) signaling pathway - cell viability counter screen (AID 1259380); further: nearly all actives have a fitted effect of over 30% in size; further: potency means the concentration at half of the fitted maximal effect
How it was run: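 Steps: plate ER-beta-UAS-bla HEK293T cells, rest 6 hr; add compounds in DMSO; incubate 16 hr at 37C, 5% CO2; add FRET substrate 2 hr; add CellTiter-Glo, wait 30 min at room temperature; read luminescence.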

[15] = qHTS assay to identify small molecule agonists of the estrogen receptor alpha (ER-alpha) signaling pathway in the presence of an antagonist - cell viability counter screen (AID 1259386);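 further: series mostly up to about 92 µM; cells exposed to compounds for 22 h at 37 °C before the viability read; nearly all actives have a fitted effect of over 30% in size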
How it was run: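 In this counter screen, compound effects on VM7Luc4E2 viability were tested in the presence of the antagonist ICI-182,780 at 10.0nM final. Compounds were dosed at 15 concentrations, exposure lasted 22hr, and the CellTiter-Fluor signal was read.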

[16] = molecular target: Thyrotropin-releasing hormone receptor (Homo sapiens) (UniProt P34981); experiment: qHTS assay to identify small molecule antagonists of the thyrotropin-releasing hormone receptor (TRHR) signaling pathway (AID 1346877; active means well fitted inhibition curve with a large enough effect in the repeat runs, not every such curve was filed as active; further: series mostly up to about 51 µM)
Sequence of Thyrotropin-releasing hormone receptor (Homo sapiens) (P34981 whole entry, looked up): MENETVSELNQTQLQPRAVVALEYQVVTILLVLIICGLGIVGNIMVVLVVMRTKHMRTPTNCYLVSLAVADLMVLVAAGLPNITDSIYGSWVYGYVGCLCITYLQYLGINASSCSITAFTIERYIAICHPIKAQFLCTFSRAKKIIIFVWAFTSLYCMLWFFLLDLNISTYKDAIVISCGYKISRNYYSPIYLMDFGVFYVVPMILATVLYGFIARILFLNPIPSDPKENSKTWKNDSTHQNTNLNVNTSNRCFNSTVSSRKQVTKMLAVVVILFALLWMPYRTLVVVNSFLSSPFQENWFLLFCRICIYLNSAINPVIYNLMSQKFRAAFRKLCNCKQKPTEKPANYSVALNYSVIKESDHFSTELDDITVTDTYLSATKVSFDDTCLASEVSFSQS
How it was run: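 Kinetic fluorescence (3 min, 1 s resolution) following stimulation with TRH at 1 nM final; HEK293 cells bearing human TRHR; 5 min compound preincubation at RT; concentration-response over 15 points, triplicates.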

[17] = molecular target: Thyrotropin-releasing hormone receptor (Homo sapiens) (UniProt P34981); experiment: qHTS assay to identify small molecule agonists of the thyrotropin-releasing hormone receptor (TRHR) signaling pathway (AID 1346891; calls by dose curve; further: series mostly up to about 58 µM)
How it was run: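 TRHR-expressing HEK293 cells were plated 18 h at 37 °C/5% CO2, loaded with calcium dye 2 h at 37 °C, then given compound in DMSO; fluorescence was read kinetically for 3 min at 1 s intervals.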

[18] = molecular target: Progesterone receptor (Homo sapiens) (UniProt P06401); experiment: qHTS assay to identify small molecule antagonists of the progesterone receptor (PR) signaling pathway (AID 1346795; active means well fitted inhibition curve with a large enough effect in the signal ratio in the repeat runs, not every such curve was filed as active; the % refers to the signal ratio; further: potency means the concentration at half of the fitted maximal effect)
How it was run: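 PR-UAS-bla HEK293T cells carrying a UAS-driven beta-lactamase reporter were plated in medium with 2% charcoal-stripped FBS and rested 6 hr at 37C. Compounds were added with 1 nM R5020 (final) for 16 hr, then FRET substrate loaded 2 hr at room temperature.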

[19] = molecular target: Estrogen receptor (Homo sapiens) (UniProt P03372); experiment: qHTS assay to identify small molecule agonists of the estrogen receptor alpha (ER-alpha) signaling pathway in the presence of an antagonist (AID 1259383; calls by dose curve; further: top concentration of the series differs between compounds; nearly all actives have a fitted effect of over 15% in size)
Sequence of Estrogen receptor (Homo sapiens) (P03372 whole entry, looked up): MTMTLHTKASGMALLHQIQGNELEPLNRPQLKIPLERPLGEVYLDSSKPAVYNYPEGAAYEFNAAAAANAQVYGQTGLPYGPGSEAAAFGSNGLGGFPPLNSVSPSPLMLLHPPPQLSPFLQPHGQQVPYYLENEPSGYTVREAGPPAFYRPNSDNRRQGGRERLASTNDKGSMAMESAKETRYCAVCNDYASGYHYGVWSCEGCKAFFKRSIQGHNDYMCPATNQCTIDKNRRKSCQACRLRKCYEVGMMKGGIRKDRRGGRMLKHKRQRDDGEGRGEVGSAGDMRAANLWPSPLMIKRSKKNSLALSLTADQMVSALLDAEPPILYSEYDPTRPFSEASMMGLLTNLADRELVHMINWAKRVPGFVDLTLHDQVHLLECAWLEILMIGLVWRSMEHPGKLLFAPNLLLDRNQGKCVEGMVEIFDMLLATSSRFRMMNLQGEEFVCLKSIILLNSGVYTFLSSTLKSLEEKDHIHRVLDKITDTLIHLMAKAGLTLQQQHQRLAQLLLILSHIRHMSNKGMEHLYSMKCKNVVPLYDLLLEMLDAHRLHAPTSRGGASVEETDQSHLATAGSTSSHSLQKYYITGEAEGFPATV
How it was run: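 Readout was ERE-driven luciferase luminescence in VM7Luc4E2 cells, which express full-length ER-alpha endogenously. Compounds were tested at 15 concentrations for 22hr alongside 10.0nM ICI-182,780 (final concentration).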

[20] = molecular target: Androgen receptor (Homo sapiens) (UniProt P10275); experiment: qHTS assay to identify small molecule agonists of the androgen receptor (AR) signaling pathway in the presence of an antagonist (AID 1259381; calls by dose curve; further: nearly all actives have a fitted effect of over 15% in size)
Sequence of Androgen receptor (Homo sapiens) (P10275 whole entry, looked up): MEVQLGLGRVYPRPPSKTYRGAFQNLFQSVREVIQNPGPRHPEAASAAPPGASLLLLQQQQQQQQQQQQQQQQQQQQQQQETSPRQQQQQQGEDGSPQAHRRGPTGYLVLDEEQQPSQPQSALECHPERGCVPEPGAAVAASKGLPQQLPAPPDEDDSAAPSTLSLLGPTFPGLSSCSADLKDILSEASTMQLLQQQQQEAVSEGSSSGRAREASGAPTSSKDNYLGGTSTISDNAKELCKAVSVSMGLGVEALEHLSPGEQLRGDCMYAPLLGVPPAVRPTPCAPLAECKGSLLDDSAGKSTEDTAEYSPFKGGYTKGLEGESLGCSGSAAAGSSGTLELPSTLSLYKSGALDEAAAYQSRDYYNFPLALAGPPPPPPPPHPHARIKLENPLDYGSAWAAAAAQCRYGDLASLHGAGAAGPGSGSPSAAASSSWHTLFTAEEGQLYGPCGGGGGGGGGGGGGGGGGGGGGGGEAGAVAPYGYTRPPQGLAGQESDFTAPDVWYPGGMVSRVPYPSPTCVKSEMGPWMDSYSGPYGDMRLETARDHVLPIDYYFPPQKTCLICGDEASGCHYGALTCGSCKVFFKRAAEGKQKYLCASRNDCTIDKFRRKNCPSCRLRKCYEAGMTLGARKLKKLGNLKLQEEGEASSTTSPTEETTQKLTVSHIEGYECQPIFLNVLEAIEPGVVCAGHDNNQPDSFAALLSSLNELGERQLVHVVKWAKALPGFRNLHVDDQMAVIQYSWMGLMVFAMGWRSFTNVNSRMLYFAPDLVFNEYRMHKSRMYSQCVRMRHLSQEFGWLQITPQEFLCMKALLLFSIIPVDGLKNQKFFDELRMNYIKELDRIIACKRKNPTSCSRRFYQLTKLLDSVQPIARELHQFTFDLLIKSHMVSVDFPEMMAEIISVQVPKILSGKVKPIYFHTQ
How it was run: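 Reporter-gene luminescence from MDA-kb2 cells exposed 16hr at 37C (0% CO2) to 15-point compound titrations with 3.0uM final nilutamide as AR antagonist.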

Structure (SMILES) | Potency [1] | Potency [2] | Potency [3] | outcome [4] | outcome [5] | Potency [6] | Potency [7] | Potency [8] | Potency [9] | Potency [10] | outcome [11] | Potency [12] | Potency [13] | Potency [14] | Potency [15] | outcome [16] | Potency [17] | Potency [18] | Potency [19] | Potency [20]
Cc1ccc(C(=O)O)o1 | inactive | inactive | inactive | inactive | inactive | inactive | inactive | inactive | inactive | inactive | inactive | inactive | inactive |  |  |  |  |  |  | 
CC(=O)[C@@]1(O)CC[C@H]2[C@@H]3CCC4=CC(=O)CC[C@]4(C)[C@H]3CC[C@@]21C | inactive | inactive | inactive | inactive | inactive | 3.35 µM (active) | inactive |  | inactive | inactive |  |  | inactive | inactive | inactive | inactive | inactive |  |  | 
O=C(Oc1ccccc1)c1ccc(O)cc1 | 48.9 µM (active) | inactive | inactive | inactive | inactive | inactive | inactive | inactive | inactive | inactive |  | inactive | inactive |  | inactive | inactive | inactive | 61.1 µM (active) |  | 
C=C1C2CCC(C2)C1(C)C (stereo unspecified) | inactive | inactive | inactive | inactive | inactive | inactive | inactive | inactive | inactive | inactive | inactive | inactive | inactive |  | inactive | inactive | inactive | inactive | inactive | 
CCCCC(CC)COC(=O)CCCCCCCC(=O)OCC(CC)CCCC (stereo unspecified) | 12.2 µM (active) and inactive | 8.63 µM (active) and inactive | 30.6 µM (active) and inactive | inactive | inactive | inactive |  | 54.5 µM (active) and inactive | inactive | inactive |  | inactive | inactive | 15.4 µM (active) |  | inactive | inactive | 8.63 µM (active) and inactive |  | 
CCCCCCC(C)(C)S | inactive | inactive | inactive | inactive | inactive | inactive | inactive | inactive | inactive | inactive | inactive | inactive | inactive | inactive |  | inactive | inactive |  |  | 
O=C(O)c1ccc([N+](=O)[O-])cc1 | inactive | inactive | inactive |  |  | inactive | inactive | inactive | inactive | inactive | inactive | inactive | inactive | inactive | inactive | inactive | inactive | inactive |  | 
CN(CCOc1ccc(CC2SC(=O)NC2=O)cc1)c1ccccn1 (stereo unspecified) | inactive | inactive | inactive | inactive | inactive | inactive | inactive | inactive | inactive | inactive | inactive | inactive | inactive |  | inactive |  |  |  | inactive | 
Cc1ccc(C)c(C)c1 | inactive | inactive | inactive | inactive | inactive | inactive | inactive | inactive | inactive | inactive | inactive | inactive | inactive |  | inactive | inactive | inactive | inactive | inactive | inactive
C/C=C(C)/C=C/C=C(C)C | inactive | inactive | inactive |  |  | inactive | inactive | inactive | inactive | inactive | inactive | inactive | inactive | inactive | inactive |  |  |  |  | 
CC(=O)Nc1ccc(C(=O)O)cc1 | inactive | inactive | inactive | inactive | inactive | inactive | inactive | inactive | inactive | inactive | inactive | inactive | inactive |  | inactive | inactive | inactive |  | inactive | 
CC(C)(CO)COC(=O)C(C)(C)CO | inactive | inactive | inactive | inactive | inactive | inactive | inactive | inactive | inactive | inactive |  | inactive | inactive |  |  | inactive | inactive |  | inactive | inactive
C=C(C)C(=O)OCCC[Si](OC)(OC)OC | inactive | inactive | inactive | inactive | inactive | inactive | inactive | inactive | inactive | inactive | inactive | inactive | inactive |  | inactive | inactive | inactive | inactive | inactive | 
